# Data published in PubChem BioAssay (NCATS).
# Several values for one entry are separate records, joined by “and”; a condition that tells them apart may be missing. Equal entries are not always repeated. Records with an inconclusive call do not appear. Where a structure was tested more than once in an assay, its records may differ in their call. Activity calls are given as the source filed them. Unless noted, the call rests on the fitted dose curve; in most records, active means well fitted curve in the direction sought with a large enough effect; inconclusive means small, poorly fitted or top-dose-only effect, or another doubt; inactive means no such curve, though single readings can be large; an effect the other way counts as inactive or inconclusive.
# How the values were obtained:
# [1] = Cell Proliferation Assay Versus the ED40515 IL2 Dependent ATL cell lines (AID 1053195; calls by dose curve); conditions: ED40515 IL2-dependent ATL cells
# How it was run: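 IL2-dependent ED40515 ATL cells grown with IL2, 1000 cells/well in phenol red-free RPMI + 5% FBS, exposed 48 hours at 37C. Viability by CellTiter-Glo luminescence after 15 min at RT; 9.2 uM bortezomib as control.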
# [2] = High-throughput drug toxicity screening in the BPDCN cell line Gen2.2 (AID 1224824; call rule not given here;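 further: cells exposed to compounds for 48 h before reading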); conditions: Gen2.2 BPDCN cells; at 45.8 µM (top of the series) unless noted
# How it was run: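 Seed 500 exponentially growing Gen2.2 cells/well; add compounds by pin tool; incubate 48 h, 37 °C, 5% CO2; add CellTiter-Glo, 15 min RT; read luminescence. % activity vs DMSO (100%) and bortezomib (0%).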
# [3] = High-throughput drug toxicity screening in the BPDCN cell line Cal-1 (AID 1224825; call rule not given here); conditions: Cal-1 BPDCN cell viability, qHTS; at 45.8 µM (top of the series) unless noted
# How it was run: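 Cal-1 cells, 500 per well in phenol-red-free RPMI with 10% FBS, exposed to compounds for 48 hours at 37C, 5% CO2. Viability read by CellTiter-Glo luminescence; percent activity normalized to DMSO (100%) and 9.2 uM bortezomib final (0%).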
# [4] = qHTS assay for measurement of the activity of small molecule inhibitors on Zika virus induced Caspase-3 activity in human iPSC derived neural progenitor cells (hNPCs) (AID 1224857); conditions: hNPCs ZIKV-induced caspase-3/7, Caspase-Glo luminescence, 6 h; series mostly up to 45.7 µM; further: nearly all actives have a fitted effect of over 65% in size; further: potency means the concentration at half of the fitted maximal effect
# How it was run: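 Human iPSC-derived neural progenitor cells pretreated 1 hr with compounds, then infected with Zika virus (2 FFU/cell) for 6 hours at 37 C. Caspase-3/7 measured by Caspase-Glo luminescence; % inhibition calculated from induction scaled to uninfected (0%) and infected (100%) wells.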
# [5] = qHTS assay for measurement of the activity of small molecule inhibitors on Zika virus induced Caspase-3 activity in human astrocytoma cells (AID 1224859); conditions: SNB-19 ZIKV-induced caspase-3/7, luminescence, 6 h; series mostly up to 45.7 µM; further: potency means the concentration at half of the fitted maximal effect
# How it was run: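 SNB-19 astrocytoma cells, 250/well, pretreated 1 h with compounds, then Zika virus at 2 FFU/cell for 6 h at 37 C; Caspase-Glo 3/7 luminescence after 30 min; percent inhibition normalised to uninfected and infected controls.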
# [6] = qHTS Screen of the MIPE 4.0 Collection Against Ewings Sarcoma (EW8) (AID 1259255); conditions: EW8 Ewing sarcoma viability, CellTiter-Glo, 48 h; series mostly up to 45.8 µM; further: nearly all actives have a fitted effect of over 35% in size; further: potency means the concentration at half of the fitted maximal effect;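 on viability: 100% = DMSO-treated cells and 0% = medium-only wells without cells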
# How it was run: (§1)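 Viability screen: 48 h incubation at 37C, 95% humidity, 5% CO2 with serially titrated compound, followed by CellTiter-Glo readout.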
# [7] = qHTS Screen of the MIPE 4.0 Collection Against Ewings Sarcoma (TC32) (AID 1259256); conditions: TC32 Ewing sarcoma viability, CellTiter-Glo, 48 h; series mostly up to 45.8 µM; further: nearly all actives have a fitted effect of over 45% in size; further: potency means the concentration at half of the fitted maximal effect
# How it was run: as §1
# [8] = qHTS Screen of the MIPE 4.0 Collection Against Ewings Sarcoma (TC71) (AID 1259253); conditions: TC71 Ewing sarcoma viability, CellTiter-Glo, 48 h; series mostly up to 45.8 µM; further: nearly all actives have a fitted effect of over 40% in size; further: potency means the concentration at half of the fitted maximal effect
# How it was run: as §1
# [9] = qHTS Screen of the MIPE 4.0 Collection Against Ewings Sarcoma (RDES) (AID 1259252); conditions: RD-ES Ewing sarcoma viability, CellTiter-Glo, 48 h; series mostly up to 45.8 µM; further: nearly all actives have a fitted effect of over 35% in size; further: potency means the concentration at half of the fitted maximal effect
# How it was run: as §1
# [10] = qHTS assay to identify small molecule inhibitors of chordoma cells - UCH-1 (AID 1259355); conditions: UCH-1 chordoma viability, CellTiter-Glo, 48 h, combination, with auranofin plus four topoisomerase inhibitors; series mostly up to 46.1 µM; further: on the % scale 0 is the no-effect control and ±100 the full control effect; nearly all actives have a fitted effect of over 55% in size
# How it was run: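 Cells (800/well) were seeded and left overnight at 37 C, 5% CO2, then treated with drugs at 15 concentrations plus a combination mix of auranofin, camptothecin, doxorubicin, rubitecan and topotecan. Viability after 48hr was read by CellTiter-Glo luminescence.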
Structure (SMILES),Potency [1],"cell viability, % of control (lower = more cytotoxic) [2]",viability (% of control) [3],Potency [4],Potency [5],Potency [6],Potency [7],Potency [8],Potency [9],Potency [10]
N#Cc1ccc(C(c2ccc(C#N)cc2)n2cncn2)cc1,10.5 µM (active),33%,70.2%,inactive,inactive,20.9 µM (active),14.8 µM (active),,,
CN[C@@H](C)C(=O)N[C@H]1CCCC[C@H]2CC[C@@H](C(=O)N[C@@H](c3ccccc3)c3cn(CCCCc4ccc(CCCCn5cc([C@@H](NC(=O)[C@@H]6CC[C@@H]7CCCC[C@H](NC(=O)[C@H](C)NC)C(=O)N76)c6ccccc6)nn5)cc4)nn3)N2C1=O,23.5 µM (active),28%,1.94%,inactive,inactive,26.4 µM (active),18.7 µM (active),,,
C[C@]1(c2nc3c(C(N)=O)cccc3[nH]2)CCCN1,16.6 µM (active),50.9%,88%,inactive,inactive,inactive,18.7 µM (active),inactive,,
COc1nc(-c2ccc3c(c2)OCO3)n(-c2ccc(NC(=O)CSc3ccccc3)cc2)n1,20.9 µM (active),127%,116%,inactive,inactive,inactive,,20.9 µM (active),,
O=c1[nH]c(-c2ccc(C(F)(F)F)cc2)nc2c1CSCC2,26.4 µM (active),117%,114%,inactive,inactive,20.9 µM (active),,,23.5 µM (active),
CCc1cncnc1N1CCN(Cc2nc3ccc(C(F)(F)F)cc3[nH]2)CC1,1.18 µM (active),130%,91.1%,inactive,inactive,,16.6 µM (active),,,
COc1ccc(C2=N[C@H](c3ccc(Cl)cc3)[C@H](c3ccc(Cl)cc3)N2C(=O)N2CCNC(=O)C2)c(OC(C)C)c1,20.9 µM (active),4.67%,4.23%,inactive,inactive,5.26 µM (active),16.6 µM (active),16.6 µM (active),18.7 µM (active),
CS(=O)(=O)c1ccc(C(=O)Nc2ccc(Cl)c(-c3ccccn3)c2)c(Cl)c1,13.2 µM (active),312%,65.3%,inactive,inactive,inactive,inactive,inactive,inactive,
CCCS(=O)(=O)Nc1ccc(F)c(C(=O)c2c[nH]c3ncc(-c4ccc(Cl)cc4)cc23)c1F,20.9 µM (active),453%,99.1%,inactive,inactive,,20.9 µM (active),14.8 µM (active),,
Cc1cc(C=c2sc3nc4ccccc4n3c2=O)c(C)n1-c1ccccc1,6.62 µM (active),74.1%,103%,,inactive,inactive,,,,
Fc1ccc(Cl)cc1-c1nc(Nc2ccncc2)c2nccnc2n1,13.2 µM (active),443%,85.1%,inactive,inactive,,1.32 µM (active),,inactive,
Cc1cccc(-c2[nH]c(C(C)(C)C)nc2-c2ccc3nccnc3c2)n1,16.6 µM (active),391%,15.5%,inactive,inactive,23.5 µM (active),20.9 µM (active),26.4 µM (active),,
COc1cc(F)c(F)c(Nc2ccc(I)cc2F)c1NS(=O)(=O)C1(C[C@H](O)CO)CC1,37.2 µM (active),27.8%,82.2%,inactive,inactive,,11.8 µM (active),16.6 µM (active),20.9 µM (active),
COc1cc(Nc2ncc3c(n2)-c2ccc(Cl)cc2C(c2c(F)cccc2OC)=NC3)ccc1C(=O)O,0.0066 µM (active),24.8%,28.7%,inactive,inactive,0.0743 µM (active),0.059 µM (active),1.87 µM (active),,
O=C(c1cc(Cc2n[nH]c(=O)c3ccccc23)ccc1F)N1CCN(C(=O)C2CC2)CC1,16.6 µM (active),71.5%,45.4%,inactive,inactive,,3.72 µM (active),10.5 µM (active),8.33 µM (active),
O=C1CCCC2=C1C(c1[nH]ncc1Cl)N=C(Nc1nc3ccccc3o1)N2 (stereo unspecified),29.6 µM (active),73.8%,82.3%,inactive,inactive,,inactive,10.5 µM (active),inactive,
Nc1ncnc2nc(-c3ccc(N4CCOCC4)nc3)cc(-c3cccc(Br)c3)c12,14.8 µM (active),76%,55.4%,inactive,inactive,33.2 µM (active),,20.9 µM (active),,
CCc1ccc(CCOc2ccc(CC3SC(=O)NC3=O)cc2)nc1 (stereo unspecified),16.6 µM (active),142%,100%,inactive,inactive,inactive,,0.296 µM (active),0.0148 µM (active),inactive
CS(=O)(=O)c1cccc(CNc2nc(Nc3ccc4c(c3)CCC(=O)N4)ncc2C(F)(F)F)c1,3.32 µM (active),13.6%,7.96%,inactive,inactive,13.2 µM (active),11.8 µM (active),16.6 µM (active),20.9 µM (active),
CC1(C)SCCN(S(=O)(=O)c2ccc(OCC#CCO)cc2)[C@@H]1C(=O)NO,23.5 µM (active),80%,102%,inactive,inactive,inactive,inactive,13.2 µM (active),,
NC(=O)c1ccc(I)c([N+](=O)[O-])c1,37.2 µM (active),44.8%,40.1%,inactive,inactive,inactive,,inactive,,

Structure (SMILES),Potency [1],"cell viability, % of control (lower = more cytotoxic) [2]",viability (% of control) [3],Potency [4],Potency [5],Potency [6],Potency [7],Potency [8],Potency [9],Potency [10]
Cn1cnc2c(F)c(Nc3ccc(Br)cc3Cl)c(C(=O)NOCCO)cc21,16.6 µM (active),4.9%,23.1%,inactive,inactive,2.64 µM (active),20.9 µM (active),16.6 µM (active),,
CCCS(=O)(=O)Nc1ccc(F)c(C(=O)c2c[nH]c3ncc(Cl)cc23)c1F,16.6 µM (active),113%,17.1%,inactive,inactive,,16.6 µM (active),18.7 µM (active),,
Cc1ccc(-n2nc(C(C)(C)C)cc2NC(=O)Nc2ccc(OCCN3CCOCC3)c3ccccc23)cc1,26.4 µM (active),240%,64.8%,,inactive,,20.9 µM (active),20.9 µM (active),29.6 µM (active),
COc1ccccc1[C@H](c1cccc2ccccc12)[C@@](C)(C#N)C(=O)N1CCC(c2cccc(C(F)(F)F)c2)CC1,2.64 µM (active),2.69%,10.6%,inactive,inactive,6.62 µM (active),13.2 µM (active),10.5 µM (active),13.2 µM (active),
CS(=O)(=O)Oc1ccc2c(NC(N)=O)c(C(=O)c3ccc(Cl)cc3Cl)oc2c1,16.6 µM (active),153%,13.2%,inactive,inactive,23.5 µM (active),,14.8 µM (active),,
CN(C)c1ccc(C2Nc3ccc4ccccc4c3C3=C2C(=O)CC(C)(C)C3)cc1Br (stereo unspecified),14.8 µM (active),119%,111%,inactive,inactive,inactive,16.6 µM (active),,,
CC1(C)Cc2c(-c3ccccc3)c(-c3ccc(Cl)cc3)c(CC(=O)O)n2C1,5.26 µM (active),71.9%,78.3%,inactive,inactive,,,16.6 µM (active),,
COc1ccc(-c2oc3cc(OC)ccc3c2C(=O)c2ccc(C#N)cc2)cc1,20.9 µM (active),84.5%,19.6%,inactive,inactive,inactive,inactive,,,
CCCC(CCC)C(=O)O,,83.8%,100%,inactive,inactive,inactive,,inactive,inactive,
c1ccc([C@H]2CN3CCSC3=N2)cc1,,200%,116%,inactive,inactive,inactive,,inactive,inactive,
O=C1CCc2cc(OCCCCc3nnnn3C3CCCCC3)ccc2N1,,137%,84.4%,inactive,inactive,inactive,,inactive,inactive,
CCCCNc1cc(C(=O)O)cc(S(N)(=O)=O)c1Oc1ccccc1,,596%,113%,inactive,inactive,inactive,inactive,inactive,inactive,
CNC(=O)c1ccc(N2C(=S)N(c3ccc(C#N)c(C(F)(F)F)c3)C(=O)C2(C)C)cc1F,,185%,112%,inactive,inactive,inactive,inactive,inactive,inactive,
OCCC#Cc1nc(-c2ccc(F)cc2)c(-c2ccncc2)n1CCCc1ccccc1,,98.7%,18.4%,inactive,inactive,,,,,
O=C(O)CCc1ccc(NCc2cccc(Oc3ccccc3)c2)cc1,,132%,108%,inactive,inactive,inactive,,inactive,inactive,
N[C@@H]1CONC1=O,,150%,97.9%,inactive,inactive,inactive,inactive,inactive,inactive,
Cc1oncc1C(=O)Nc1ccc(C(F)(F)F)cc1,,32.8%,63.8%,inactive and 2.64 µM (active),inactive and 2.64 µM (active),20.9 µM (active),,18.7 µM (active),8.33 µM (active),
CC(=O)Oc1ccccc1C(=O)O,,125%,135%,inactive,inactive,20.9 µM (active),11.8 µM (active),18.7 µM (active),8.33 µM (active),
O=C1CCC(N2C(=O)c3ccccc3C2=O)C(=O)N1 (stereo unspecified),,167%,95.9%,inactive,inactive,inactive,,inactive,inactive,
CC(C)(C)OC(=O)CN(Cc1ccc(Cl)cc1)Cc1ccc([N+](=O)[O-])s1,,18.4%,30.5%,10.5 µM (active),inactive,,,2.35 µM (active),inactive,
